Compound activity: PubChem, National Center for Advancing Translational Sciences (NCATS)
This is a sample that favours compounds with a hit; in the whole collection about 3.1% have one here.
p53null 39C kill: kills p53 null cells at the nonpermissive temperature; Potency, µM (top dose mostly 46.1 µM), for inactives: top-dose activity, negative = cell killing, most hits filed as cytotoxic; hit rate 0.97% among 55,000; AID 904; H1299 p53-null (neo) cells, 39C, ATPlite viability, 24 h;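 further: 0% = DMSO only and -100% = full killing by 100 µM tamoxifen; nearly all actives have a fitted effect of over 50% in size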
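Following overnight plating at 37C (600 cells/well), H1299-neo or H1299-p53A138V cells are dosed up to 46 uM. Incubation lasts 24 hr at 39C before ATP detection.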
S16 viability: cytotoxicity in S16 Pmp22-F2sN Schwann cells | Potency, µM (top dose mostly 57.5 µM), for the others: top-dose activity change, negative = cytotoxicity, hits mostly cytotoxic | S16 Pmp22-F2sN Schwann cells viability, CellTiter-Glo, 24 h | AID 1508642 | hit rate 0.48% among 43,000; further: nearly all actives have a fitted effect of over 65% in size
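Used to flag compounds lowering reporter output through toxicity, this quantitative HTS measures ATP-based CellTiter-Glo luminescence in S16 Pmp22-F2sN Schwann cells after 24 h compound exposure at 37C.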
SKOV3 invasion: blocks SKOV3ip1 adhesion and invasion in omental model | SKOV3ip1-GFP adhesion/invasion on 3D omental model, fluorescence | hit rate 0.1% among 46,000 | Potency, µM (series often up to 45.8 µM), for the others: at the highest dose activity change, negative = inhibition, hits mostly inhibitors | AID 1963576;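 further: plate controls were DMSO wells for no effect and tomatine positive control wells for full effect; nearly all actives have a fitted effect of over 65% in size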
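Primary human omental fibroblast/mesothelial 3D culture pre-formed 48 h. SKOV3ip1-GFP cells added with compounds (0.36-46 umol/L), incubated 2 h RT/16 h 37 C, fixed; GFP cells quantified at 488/509 nm.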
PMP22 txn prim: PMP22 gene transcription modulation; S16 Pmp22-F2sN Schwann cells (luciferase reporters placed in the Pmp22 gene), FLuc/NLuc coincidence luminescence, 24 h; Potency, µM (titrated, usually from 57.5 µM), for inactives: at the highest dose activity change, negative = inhibition, most hits filed as inhibitors; hit rate 2% among 43,000; AID 1508649; active means clear falling dose curves in both reporters; inconclusive means both reporters move, but less clearly or upward; inactive means either reporter flat; the % is the NLuc reporter signal
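Reporter cells (S16 Pmp22-F2sN, 500–1,000 per well) exposed to compounds for 24 h, 37C, 5% CO2; lysis with FLuc read after 10 min, then Stop&Glo and NLuc read after 10 min.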
mTORC1 inh: mTORC1 pathway inhibition measured by phospho-rpS6; Tsc2-/- p53-/- MEF, phospho-rpS6 immunofluorescence/PI, 24 h; Potency, µM (series often up to 38.3 µM), inactives show at the top dose activity change, negative = inhibition, usual class: inhibitors; hit rate 0.78% among 44,000; AID 493208;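 further: plate controls were DMSO for no effect and rapamycin for full effect; nearly all actives have a fitted effect of over 50% in size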
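Immunofluorescence of rpS6 phosphorylation in Tsc2-/-, p53-/- MEFs after 24 h compound exposure, normalized to propidium iodide signal. Activity is expressed as % positive cells, thresholded with 7.5 nM rapamycin.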
p53null 32C kill: selectivity test: cytotoxicity in p53 null cells, permissive temperature | H1299-neo p53 null cells, ATP luminescence, 24 h, 32C | Potency, µM (highest dose often 46.1 µM), without a hit: top-dose activity change, negative = cytotoxicity, actives largely listed as cytotoxic | hit rate 0.62% among 55,000;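 further: 0% = DMSO only and -100% = full killing by 100 µM tamoxifen; nearly all actives have a fitted effect of over 55% in size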
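Cytotoxicity: H1299-neo (no p53), 32C, 24 h treatment. Concentrations up to 46 uM. Readout cellular ATP, luminescence. Normalization to DMSO basal and tamoxifen 100 uM maximal kill.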
* marks the source's active call; other numbers are inactive results. Unless noted, the call rests on the fitted dose curve; in most records, active means well fitted curve in the direction sought with a large enough effect; inconclusive means small, poorly fitted or top-dose-only effect, or another doubt; inactive means no such curve, though single readings can be large; an effect the other way counts as inactive or inconclusive. Unless noted, on the % scale 0 is the no-effect control and ±100 the full control effect; potency means the concentration at half of the fitted maximal effect.

Cn1cc(C=CC(=O)c2cccc(F)c2)cc1C=CC(=O)NO was read as SKOV3 invasion -1%.
Cc1nn2c(=O)cc(COC(=O)c3cccc(NC(=O)c4ccc(C(C)(C)C)cc4)c3)nc2s1 was read as p53null 39C kill 1.3µM*, S16 viability 8%, SKOV3 invasion 3%, PMP22 txn prim -8%, mTORC1 inh 0% and p53null 32C kill 3.2µM*.
For CC(C)Cn1c(/C=C/c2ccc(F)cc2)nc2ccccc21 the results were p53null 39C kill 7.9µM*, S16 viability inconclusive, SKOV3 invasion -14%, PMP22 txn prim inconclusive, mTORC1 inh -20% and p53null 32C kill 11µM*.
For O=[N+]([O-])c1cn2c(n1)OC[C@@H](OCc1ccc(OC(F)(F)F)cc1)C2 the results were SKOV3 invasion 2%.
Screening Cc1ccc(CCNc2ncnc3onc(-c4ccc(Cl)cc4)c23)cc1 returned p53null 39C kill inconclusive, S16 viability -17%, SKOV3 invasion inactive, PMP22 txn prim inconclusive, mTORC1 inh 2% and p53null 32C kill -6%.
CCC1=Nc2cc(C(=O)NCc3ccc(C)cc3)ccc2Sc2ccc(C)cc21 was read as p53null 39C kill 6%, S16 viability -8%, SKOV3 invasion -23%, PMP22 txn prim inconclusive, mTORC1 inh -16% and p53null 32C kill 43%.
Screening Cc1ccccc1CN1C(=O)C(O)(c2c[nH]c3ccccc23)c2cc(Cl)ccc21 (stereo not given) returned p53null 39C kill inconclusive, S16 viability 1%, SKOV3 invasion -24%, PMP22 txn prim inconclusive, mTORC1 inh inconclusive and p53null 32C kill inconclusive.
CCN(C(=O)CSc1nc2ccccc2nc1Cc1ccc(F)cc1)c1cccc(C)c1 was read as p53null 39C kill 25%, S16 viability -15%, SKOV3 invasion 43%, PMP22 txn prim -51%, mTORC1 inh 4% and p53null 32C kill 44%.
For CCCCN1C(=O)C(O)(CC(=O)c2ccc(C(C)(C)C)cc2)c2ccccc21 (stereo not given) the results were p53null 39C kill 20µM*, S16 viability inconclusive, SKOV3 invasion -12%, PMP22 txn prim inconclusive, mTORC1 inh inconclusive and p53null 32C kill 56%.
COc1ccccc1NC(=O)CSc1oc(-c2ccc(F)cc2)nc1S(=O)(=O)c1ccc(Br)cc1 was read as p53null 39C kill inconclusive, S16 viability inconclusive, SKOV3 invasion -5%, PMP22 txn prim inconclusive, mTORC1 inh -12% and p53null 32C kill 4%.
`c1ccc2c(Oc3nc(Nc4ccc(N5CCOCC5)cc4)c4ncn(C5CCCCC5)c4n3)cccc2c1` gave SKOV3 invasion -11%.
Cc1ccc(CSc2nc3cccnc3n2Cc2ccc(C(=O)NCc3cccs3)cc2)cc1 was read as p53null 39C kill 16µM*, S16 viability 23%, SKOV3 invasion 1%, PMP22 txn prim -12%, mTORC1 inh -7% and p53null 32C kill inconclusive.
CCc1cccc(-n2nnc(-c3nsc(NC(=O)c4cccs4)n3)c2C)c1 was read as p53null 39C kill 10µM*, S16 viability -6%, SKOV3 invasion 0%, PMP22 txn prim 2%, mTORC1 inh 1% and p53null 32C kill -5%.
Screening CCN1C[C@H](C)n2c(c(O)c3c(=O)n(Cc4ccc(F)c(Cl)c4)nc(C(=O)NC)c32)C1=O returned SKOV3 invasion 8%.
O=C1CC(c2ccc(Cl)cc2)c2cc3c(cc2N1)OCCO3 (stereo not given) was read as p53null 39C kill 14%, S16 viability -7%, SKOV3 invasion inactive, PMP22 txn prim inconclusive, mTORC1 inh -3% and p53null 32C kill 27%.
`COc1ccc2c(c1)c1c(c(=O)n(-c3cccc(Cl)c3)c(=O)n1C)n2C` gave p53null 39C kill 18%, S16 viability -6%, SKOV3 invasion inactive, PMP22 txn prim -25%, mTORC1 inh -10% and p53null 32C kill -4%.
Screening CNC(=O)c1ccc(NC(=O)c2nsc3ccccc23)cc1 returned p53null 39C kill 5µM*, S16 viability -24%, SKOV3 invasion -1%, PMP22 txn prim 21%, mTORC1 inh 2% and p53null 32C kill 6.3µM*.
Cc1cccc2nc(-c3ccccn3)c(Nc3ccc(F)cc3)n12 was read as p53null 39C kill inconclusive, S16 viability inconclusive, SKOV3 invasion inconclusive, PMP22 txn prim 13µM*, mTORC1 inh -16% and p53null 32C kill 22%.
Screening CC(C)(C)COc1ccc(-n2cc(C(=O)O)cn2)cc1C#N returned SKOV3 invasion 11%.
CCn1nc(-c2ccccc2)c(-c2ccccc2)c(C(=O)Nc2ccccc2C(N)=O)c1=O was read as p53null 39C kill 11%, S16 viability -1%, SKOV3 invasion inactive, PMP22 txn prim 40%, mTORC1 inh 3% and p53null 32C kill -4%.
For CCCCN(CC)C(=O)CSc1nc2n[nH]c(C)c2c(=N)n1-c1cccc(Cl)c1 the results were p53null 39C kill 13%, S16 viability inconclusive, SKOV3 invasion -9%, PMP22 txn prim 13µM*, mTORC1 inh -3% and p53null 32C kill 7%.
`CCN(CC)CCNC(=O)c1ccc2c(=O)n3nc(Nc4cccc(Cl)c4C)sc3nc2c1` gave p53null 39C kill 20µM*, S16 viability inconclusive, SKOV3 invasion inconclusive, PMP22 txn prim inconclusive, mTORC1 inh -25% and p53null 32C kill inconclusive.
Screening CCN(c1ccccc1)S(=O)(=O)c1ccc(NC(=O)c2cc(=O)c3ccc(C)c(C)c3o2)cc1 returned p53null 39C kill 2%, S16 viability -6%, SKOV3 invasion 1%, PMP22 txn prim -18%, mTORC1 inh 0% and p53null 32C kill 16%.
For Cc1ccc(-n2ncc3c(NC4CCCC4)ncnc32)cc1 the results were p53null 39C kill inconclusive, S16 viability -16%, SKOV3 invasion 0%, PMP22 txn prim 1%, mTORC1 inh 5% and p53null 32C kill 7.9µM*.
Cc1nn(C(C)C(=O)NC2CCCCC2)c(=O)c2c1sc1ccccc12 (stereo not given) was read as p53null 39C kill 13µM*, S16 viability 7%, SKOV3 invasion 7%, PMP22 txn prim 40%, mTORC1 inh 1µM* and p53null 32C kill -26%.
`CCOc1ccc(NC(=O)C2CCCN(c3nn4cc(-c5ccc(OC)cc5)nc4s3)C2)cc1` (stereo not given) gave p53null 39C kill -9%, S16 viability 1%, SKOV3 invasion 9%, PMP22 txn prim inconclusive, mTORC1 inh -8% and p53null 32C kill inconclusive.
